In test [1] the target is T1, 3-phosphoinositide-dependent protein kinase 1 (Homo sapiens) (UniProt O15530).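 Also: values are mean inhibition of PDK1.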
T1 sequence (whole entry): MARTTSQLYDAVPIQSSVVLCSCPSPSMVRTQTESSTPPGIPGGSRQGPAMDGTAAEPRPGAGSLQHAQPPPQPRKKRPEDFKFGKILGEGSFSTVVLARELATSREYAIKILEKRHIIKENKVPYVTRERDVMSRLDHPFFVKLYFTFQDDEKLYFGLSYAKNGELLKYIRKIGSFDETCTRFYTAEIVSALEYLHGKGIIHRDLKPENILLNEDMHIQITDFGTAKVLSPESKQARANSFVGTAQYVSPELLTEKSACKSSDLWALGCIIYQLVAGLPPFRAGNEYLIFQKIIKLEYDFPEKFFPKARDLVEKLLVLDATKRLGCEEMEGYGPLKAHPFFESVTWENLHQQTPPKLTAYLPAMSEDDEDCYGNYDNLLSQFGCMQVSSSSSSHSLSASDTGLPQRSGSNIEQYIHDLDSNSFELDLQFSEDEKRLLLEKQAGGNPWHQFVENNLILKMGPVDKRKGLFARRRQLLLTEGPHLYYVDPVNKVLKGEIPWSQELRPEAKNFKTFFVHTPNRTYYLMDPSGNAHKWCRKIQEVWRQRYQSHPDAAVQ
To be noted: at 0.1 µM.

The target in test [2] is cAMP-dependent protein kinase catalytic subunit alpha (Homo sapiens) (UniProt P17612). The note with it: at 0.1 µM.
Test [3] shares this target. To be noted: at 1 µM.
Test [4] concerns the target Protein kinase C alpha type (Homo sapiens) (UniProt P17252). The note with it: at 0.1 µM.
Test [5] has the same target. The note with it: at 1 µM.
Test [6] deals with Protein kinase C beta type (Homo sapiens) (UniProt P05771). The note with it: at 0.1 µM.
Test [7] has the same target. The note with it: at 1 µM.
Test [8] concerns the target Protein kinase C eta type (Homo sapiens) (UniProt P24723). The note with it: at 0.1 µM.
For test [9] the target is unchanged. To be noted: at 1 µM.
Test [10] concerns the target Protein kinase C gamma type (Homo sapiens) (UniProt P05129). To be noted: at 0.1 µM.
The target is the same in test [11]. The note with it: at 1 µM.
In test [12] the target is T2, Protein kinase C iota type (Homo sapiens) (UniProt P41743).
T2 sequence (whole entry): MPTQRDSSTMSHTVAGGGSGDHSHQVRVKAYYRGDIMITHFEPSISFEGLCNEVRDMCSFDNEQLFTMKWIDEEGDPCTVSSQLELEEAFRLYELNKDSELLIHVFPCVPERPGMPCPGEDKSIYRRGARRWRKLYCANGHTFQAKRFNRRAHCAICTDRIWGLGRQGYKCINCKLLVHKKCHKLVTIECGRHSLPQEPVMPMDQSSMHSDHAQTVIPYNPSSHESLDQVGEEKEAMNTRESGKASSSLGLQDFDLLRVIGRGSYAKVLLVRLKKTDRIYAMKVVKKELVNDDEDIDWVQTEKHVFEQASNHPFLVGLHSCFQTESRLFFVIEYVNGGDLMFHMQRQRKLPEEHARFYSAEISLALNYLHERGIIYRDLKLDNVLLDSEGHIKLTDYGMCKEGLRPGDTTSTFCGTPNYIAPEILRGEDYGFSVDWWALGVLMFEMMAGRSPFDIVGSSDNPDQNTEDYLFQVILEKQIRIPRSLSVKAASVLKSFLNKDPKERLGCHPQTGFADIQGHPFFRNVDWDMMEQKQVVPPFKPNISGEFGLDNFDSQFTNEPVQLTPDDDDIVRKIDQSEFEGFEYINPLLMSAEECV
To be noted: at 0.1 µM.

The target of test [13] is T2, Protein kinase C iota type (Homo sapiens). To be noted: at 1 µM.
Test [14] has as its target Protein kinase C theta type (Homo sapiens) (UniProt Q04759). To be noted: at 0.1 µM.
The target is the same in test [15]. The note with it: at 1 µM.
In test [16] the target is Protein kinase C beta type (Homo sapiens) (UniProt P05771). The note with it: at 0.1 µM. The source holds these as a separate data set.
For test [17] the target is unchanged. The note with it: at 1 µM. This is another data set of the same source.
Test [18] has as its target T3, Serine/threonine-protein kinase D1 (Homo sapiens) (UniProt Q15139).
T3 sequence (whole entry): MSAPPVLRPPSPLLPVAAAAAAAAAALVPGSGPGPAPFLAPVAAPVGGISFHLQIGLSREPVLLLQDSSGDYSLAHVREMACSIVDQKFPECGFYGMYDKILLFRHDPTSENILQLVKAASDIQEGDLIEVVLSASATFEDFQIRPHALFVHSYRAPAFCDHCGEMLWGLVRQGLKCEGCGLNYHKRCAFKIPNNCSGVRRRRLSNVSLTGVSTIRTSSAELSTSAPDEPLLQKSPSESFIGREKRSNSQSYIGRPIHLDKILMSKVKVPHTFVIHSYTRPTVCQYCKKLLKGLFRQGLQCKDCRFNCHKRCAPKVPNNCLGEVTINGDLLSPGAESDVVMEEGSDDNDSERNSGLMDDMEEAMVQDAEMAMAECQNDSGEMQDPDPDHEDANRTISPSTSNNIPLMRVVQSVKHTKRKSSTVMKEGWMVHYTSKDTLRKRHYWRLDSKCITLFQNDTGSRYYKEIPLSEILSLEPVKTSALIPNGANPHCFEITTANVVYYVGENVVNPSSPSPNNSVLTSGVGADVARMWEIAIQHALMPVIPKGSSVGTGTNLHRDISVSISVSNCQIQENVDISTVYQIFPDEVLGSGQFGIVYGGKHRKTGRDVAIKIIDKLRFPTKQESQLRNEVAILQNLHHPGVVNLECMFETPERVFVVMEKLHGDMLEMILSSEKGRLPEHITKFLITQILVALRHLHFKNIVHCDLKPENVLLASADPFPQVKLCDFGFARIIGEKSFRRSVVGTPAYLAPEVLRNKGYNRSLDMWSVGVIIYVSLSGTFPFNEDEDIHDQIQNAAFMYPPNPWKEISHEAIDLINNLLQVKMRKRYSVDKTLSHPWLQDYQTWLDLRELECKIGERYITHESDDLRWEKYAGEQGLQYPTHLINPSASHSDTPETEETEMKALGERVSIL
The note with it: at 0.1 µM.

Test [19] concerns the target T3, Serine/threonine-protein kinase D1 (Homo sapiens). The note with it: at 1 µM.
For test [20], the target named is T4, Serine/threonine-protein kinase D2 (Homo sapiens) (UniProt Q9BZL6).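 Also: reported percent inhibition values are means, part of the GSK PKIS kinase panel screen.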
T4 sequence (whole entry): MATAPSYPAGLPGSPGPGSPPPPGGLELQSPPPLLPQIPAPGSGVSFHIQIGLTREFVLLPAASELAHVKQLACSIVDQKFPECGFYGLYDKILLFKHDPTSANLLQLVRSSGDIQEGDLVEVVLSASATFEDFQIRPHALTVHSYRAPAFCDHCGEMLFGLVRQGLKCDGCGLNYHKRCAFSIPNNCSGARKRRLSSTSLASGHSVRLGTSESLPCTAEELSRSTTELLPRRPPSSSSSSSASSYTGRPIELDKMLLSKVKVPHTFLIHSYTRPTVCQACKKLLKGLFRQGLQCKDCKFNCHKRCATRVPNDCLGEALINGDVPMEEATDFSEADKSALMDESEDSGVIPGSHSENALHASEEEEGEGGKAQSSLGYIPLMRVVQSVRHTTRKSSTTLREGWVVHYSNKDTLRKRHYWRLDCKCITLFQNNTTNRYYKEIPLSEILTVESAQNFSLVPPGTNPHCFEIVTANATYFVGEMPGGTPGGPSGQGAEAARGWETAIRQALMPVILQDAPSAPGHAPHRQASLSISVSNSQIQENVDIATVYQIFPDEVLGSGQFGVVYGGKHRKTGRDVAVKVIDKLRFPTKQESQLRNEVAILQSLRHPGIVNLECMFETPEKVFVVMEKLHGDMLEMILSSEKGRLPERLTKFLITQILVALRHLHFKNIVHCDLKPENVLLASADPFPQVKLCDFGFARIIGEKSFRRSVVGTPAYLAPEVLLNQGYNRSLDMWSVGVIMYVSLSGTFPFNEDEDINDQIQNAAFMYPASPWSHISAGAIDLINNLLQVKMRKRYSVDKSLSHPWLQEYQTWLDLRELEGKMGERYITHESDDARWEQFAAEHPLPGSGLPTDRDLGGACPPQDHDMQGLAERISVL
The note with it: at 0.1 µM.

SMILES strings stand for the structures.

Protein kinase C beta type (Homo sapiens), sequence (P05771 2-671 limits assumed): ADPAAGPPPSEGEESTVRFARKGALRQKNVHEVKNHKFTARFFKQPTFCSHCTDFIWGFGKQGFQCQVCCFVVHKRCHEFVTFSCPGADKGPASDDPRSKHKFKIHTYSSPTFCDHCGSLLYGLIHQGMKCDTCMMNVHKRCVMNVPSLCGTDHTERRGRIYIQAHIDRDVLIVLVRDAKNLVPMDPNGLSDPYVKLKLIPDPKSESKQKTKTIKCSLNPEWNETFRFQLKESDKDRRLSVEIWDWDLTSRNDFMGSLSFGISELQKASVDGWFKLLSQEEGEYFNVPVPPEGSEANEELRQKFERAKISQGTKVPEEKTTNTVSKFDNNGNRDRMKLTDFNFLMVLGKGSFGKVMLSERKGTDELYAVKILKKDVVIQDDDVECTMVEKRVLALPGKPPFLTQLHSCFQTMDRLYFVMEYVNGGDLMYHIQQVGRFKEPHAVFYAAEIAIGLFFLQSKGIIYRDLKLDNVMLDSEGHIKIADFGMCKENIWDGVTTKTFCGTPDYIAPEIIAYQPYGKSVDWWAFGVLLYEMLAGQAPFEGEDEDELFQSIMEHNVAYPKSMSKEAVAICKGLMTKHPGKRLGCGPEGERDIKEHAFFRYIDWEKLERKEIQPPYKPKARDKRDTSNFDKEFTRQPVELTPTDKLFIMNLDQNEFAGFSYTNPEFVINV
Protein kinase C eta type (Homo sapiens), sequence (P24723 whole entry): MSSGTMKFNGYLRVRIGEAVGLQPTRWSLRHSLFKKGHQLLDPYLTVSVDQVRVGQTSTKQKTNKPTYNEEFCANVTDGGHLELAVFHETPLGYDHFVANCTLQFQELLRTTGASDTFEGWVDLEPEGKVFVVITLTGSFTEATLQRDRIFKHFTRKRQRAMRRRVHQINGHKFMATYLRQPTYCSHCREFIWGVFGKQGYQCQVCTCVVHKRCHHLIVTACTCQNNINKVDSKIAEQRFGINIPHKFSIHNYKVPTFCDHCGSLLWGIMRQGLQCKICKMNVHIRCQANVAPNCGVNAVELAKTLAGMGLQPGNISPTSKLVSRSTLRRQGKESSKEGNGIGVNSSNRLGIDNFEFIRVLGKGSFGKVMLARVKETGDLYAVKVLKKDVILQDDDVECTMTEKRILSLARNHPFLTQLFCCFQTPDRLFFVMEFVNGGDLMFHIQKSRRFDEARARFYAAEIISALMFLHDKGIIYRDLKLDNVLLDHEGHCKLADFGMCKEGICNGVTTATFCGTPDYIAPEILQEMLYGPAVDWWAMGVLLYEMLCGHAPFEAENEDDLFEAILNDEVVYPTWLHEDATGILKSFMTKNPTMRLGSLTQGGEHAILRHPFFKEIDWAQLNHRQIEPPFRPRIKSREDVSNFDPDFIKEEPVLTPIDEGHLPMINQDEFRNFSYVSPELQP
Protein kinase C theta type (Homo sapiens), sequence (Q04759 whole entry, looked up): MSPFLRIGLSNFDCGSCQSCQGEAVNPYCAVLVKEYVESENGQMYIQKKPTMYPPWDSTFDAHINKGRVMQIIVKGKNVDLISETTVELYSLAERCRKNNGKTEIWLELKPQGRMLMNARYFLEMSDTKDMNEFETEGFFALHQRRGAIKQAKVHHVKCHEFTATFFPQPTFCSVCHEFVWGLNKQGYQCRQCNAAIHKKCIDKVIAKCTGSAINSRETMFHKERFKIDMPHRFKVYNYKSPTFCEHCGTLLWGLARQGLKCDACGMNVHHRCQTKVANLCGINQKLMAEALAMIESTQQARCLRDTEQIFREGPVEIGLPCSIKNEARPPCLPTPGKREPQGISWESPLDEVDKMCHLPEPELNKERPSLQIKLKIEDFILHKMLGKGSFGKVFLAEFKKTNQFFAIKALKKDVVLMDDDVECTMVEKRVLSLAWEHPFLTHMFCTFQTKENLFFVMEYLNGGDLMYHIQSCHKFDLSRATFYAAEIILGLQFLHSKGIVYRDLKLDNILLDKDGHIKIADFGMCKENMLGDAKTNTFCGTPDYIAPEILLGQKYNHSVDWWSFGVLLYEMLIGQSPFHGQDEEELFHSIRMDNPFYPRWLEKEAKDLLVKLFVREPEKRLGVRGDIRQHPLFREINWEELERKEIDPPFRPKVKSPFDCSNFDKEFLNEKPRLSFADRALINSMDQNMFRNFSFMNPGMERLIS

On to `O=C1Nc2ccccc2/C1=C/Nc1ccc2[nH]c(=O)[nH]c2c1`, for which the inhibition (in general, the change of the read-out against control, counted positive when it falls) was 9.34% in test [1]; 2.27% in [2]; 4.1% in test [3]; 0.57% in test [4]; 2.34% in test [5]; 0.19% in test [6]. Further, the inhibition came to 4.33% in [7]; 3.3% in [8]; 3.84% in [9]; 2.03% in [10]; 4.72% in [11]; 1.72% in test [12]. The inhibition is 0.7% in test [13]; 2.03% in test [14]; 4.75% in test [15]; 1.79% in test [16]; 2.19% in [17]; 4.45% in test [18]. The inhibition in test [19] is 16.5%; in test [20], 5.28%.

For the compound `Cc1cc(Cl)cc2c1NC(=O)C2=NNc1ccc(S(N)(=O)=O)cc1`, the inhibition in test [1] is 0.95%; in [2], 1.21%; in test [3], 1.37%; in test [4], 0.07%; in test [5] it was -0.61%; in [6], 0.78%. Besides, the inhibition in [7] was 2.56%; in test [8] it was -0.95%; in test [9], 2.95%; in test [10], 0.4%; in test [11], 1.99%; in test [12], 0.57%. Further, the inhibition came out at 0.13% in [13]; 1.67% in test [14]; 3.19% in test [15]; 0.04% in [16]; 1.07% in test [17]; 2.49% in test [18]. Also, the inhibition in test [19] was 2.15%; in [20], 2.28%.

As to `CS(=O)(=O)CCNCc1nc(-c2ccc3ncnc(Nc4ccc(OCc5cccc(C(F)(F)F)c5)cc4)c3c2)cs1`, the inhibition in test [1] is 0.07%; in test [2] it was 1.46%; in [3] it was 0.51%; in test [4], -0.15%; in test [5] it was -0.72%; in test [6], 0.26%. Moreover, the inhibition in test [7] was 1.43%; in test [8] it was 3.05%; in test [9], 2.2%; in [10], 0.96%; in test [11], 1.21%; in test [12] it was -0.91%. Also, the inhibition in test [13] is -0.71%; in test [14], 0.61%; in [15], 0.48%; in test [16], 0.86%; in test [17] it was 1.98%; in test [18], 1.69%. Also, the inhibition in test [19] is 0.7%; in test [20], 1.93%.

Values taken from ChEMBL document CHEMBL1961873, “Compounds: GSK PKIS; Assays: Nanosyn kinase panel” (2012).
